From the supplement of paper PMC11732987, “Enantioselective OTUD7B fragment discovery through chemoproteomics screening and high-throughput optimisation” (Communications Chemistry, 2025)

Columns and labels:
Experiment in all cases: log2 ratio of Biotin-Ahx-Ub-VS probe labelling (fragment/DMSO); higher = less target engagement (more negative = stronger competition), active = hit call of the paper (q ≤ 0.05, log2 ratio ≤ -1)
Details in all cases: compound concentration: 200 uM; treatment time: 3 h
USP34 = USP34 (UniProt Q70CQ2)
Chain of USP34 (Q70CQ2 whole entry, the tested form may be a part): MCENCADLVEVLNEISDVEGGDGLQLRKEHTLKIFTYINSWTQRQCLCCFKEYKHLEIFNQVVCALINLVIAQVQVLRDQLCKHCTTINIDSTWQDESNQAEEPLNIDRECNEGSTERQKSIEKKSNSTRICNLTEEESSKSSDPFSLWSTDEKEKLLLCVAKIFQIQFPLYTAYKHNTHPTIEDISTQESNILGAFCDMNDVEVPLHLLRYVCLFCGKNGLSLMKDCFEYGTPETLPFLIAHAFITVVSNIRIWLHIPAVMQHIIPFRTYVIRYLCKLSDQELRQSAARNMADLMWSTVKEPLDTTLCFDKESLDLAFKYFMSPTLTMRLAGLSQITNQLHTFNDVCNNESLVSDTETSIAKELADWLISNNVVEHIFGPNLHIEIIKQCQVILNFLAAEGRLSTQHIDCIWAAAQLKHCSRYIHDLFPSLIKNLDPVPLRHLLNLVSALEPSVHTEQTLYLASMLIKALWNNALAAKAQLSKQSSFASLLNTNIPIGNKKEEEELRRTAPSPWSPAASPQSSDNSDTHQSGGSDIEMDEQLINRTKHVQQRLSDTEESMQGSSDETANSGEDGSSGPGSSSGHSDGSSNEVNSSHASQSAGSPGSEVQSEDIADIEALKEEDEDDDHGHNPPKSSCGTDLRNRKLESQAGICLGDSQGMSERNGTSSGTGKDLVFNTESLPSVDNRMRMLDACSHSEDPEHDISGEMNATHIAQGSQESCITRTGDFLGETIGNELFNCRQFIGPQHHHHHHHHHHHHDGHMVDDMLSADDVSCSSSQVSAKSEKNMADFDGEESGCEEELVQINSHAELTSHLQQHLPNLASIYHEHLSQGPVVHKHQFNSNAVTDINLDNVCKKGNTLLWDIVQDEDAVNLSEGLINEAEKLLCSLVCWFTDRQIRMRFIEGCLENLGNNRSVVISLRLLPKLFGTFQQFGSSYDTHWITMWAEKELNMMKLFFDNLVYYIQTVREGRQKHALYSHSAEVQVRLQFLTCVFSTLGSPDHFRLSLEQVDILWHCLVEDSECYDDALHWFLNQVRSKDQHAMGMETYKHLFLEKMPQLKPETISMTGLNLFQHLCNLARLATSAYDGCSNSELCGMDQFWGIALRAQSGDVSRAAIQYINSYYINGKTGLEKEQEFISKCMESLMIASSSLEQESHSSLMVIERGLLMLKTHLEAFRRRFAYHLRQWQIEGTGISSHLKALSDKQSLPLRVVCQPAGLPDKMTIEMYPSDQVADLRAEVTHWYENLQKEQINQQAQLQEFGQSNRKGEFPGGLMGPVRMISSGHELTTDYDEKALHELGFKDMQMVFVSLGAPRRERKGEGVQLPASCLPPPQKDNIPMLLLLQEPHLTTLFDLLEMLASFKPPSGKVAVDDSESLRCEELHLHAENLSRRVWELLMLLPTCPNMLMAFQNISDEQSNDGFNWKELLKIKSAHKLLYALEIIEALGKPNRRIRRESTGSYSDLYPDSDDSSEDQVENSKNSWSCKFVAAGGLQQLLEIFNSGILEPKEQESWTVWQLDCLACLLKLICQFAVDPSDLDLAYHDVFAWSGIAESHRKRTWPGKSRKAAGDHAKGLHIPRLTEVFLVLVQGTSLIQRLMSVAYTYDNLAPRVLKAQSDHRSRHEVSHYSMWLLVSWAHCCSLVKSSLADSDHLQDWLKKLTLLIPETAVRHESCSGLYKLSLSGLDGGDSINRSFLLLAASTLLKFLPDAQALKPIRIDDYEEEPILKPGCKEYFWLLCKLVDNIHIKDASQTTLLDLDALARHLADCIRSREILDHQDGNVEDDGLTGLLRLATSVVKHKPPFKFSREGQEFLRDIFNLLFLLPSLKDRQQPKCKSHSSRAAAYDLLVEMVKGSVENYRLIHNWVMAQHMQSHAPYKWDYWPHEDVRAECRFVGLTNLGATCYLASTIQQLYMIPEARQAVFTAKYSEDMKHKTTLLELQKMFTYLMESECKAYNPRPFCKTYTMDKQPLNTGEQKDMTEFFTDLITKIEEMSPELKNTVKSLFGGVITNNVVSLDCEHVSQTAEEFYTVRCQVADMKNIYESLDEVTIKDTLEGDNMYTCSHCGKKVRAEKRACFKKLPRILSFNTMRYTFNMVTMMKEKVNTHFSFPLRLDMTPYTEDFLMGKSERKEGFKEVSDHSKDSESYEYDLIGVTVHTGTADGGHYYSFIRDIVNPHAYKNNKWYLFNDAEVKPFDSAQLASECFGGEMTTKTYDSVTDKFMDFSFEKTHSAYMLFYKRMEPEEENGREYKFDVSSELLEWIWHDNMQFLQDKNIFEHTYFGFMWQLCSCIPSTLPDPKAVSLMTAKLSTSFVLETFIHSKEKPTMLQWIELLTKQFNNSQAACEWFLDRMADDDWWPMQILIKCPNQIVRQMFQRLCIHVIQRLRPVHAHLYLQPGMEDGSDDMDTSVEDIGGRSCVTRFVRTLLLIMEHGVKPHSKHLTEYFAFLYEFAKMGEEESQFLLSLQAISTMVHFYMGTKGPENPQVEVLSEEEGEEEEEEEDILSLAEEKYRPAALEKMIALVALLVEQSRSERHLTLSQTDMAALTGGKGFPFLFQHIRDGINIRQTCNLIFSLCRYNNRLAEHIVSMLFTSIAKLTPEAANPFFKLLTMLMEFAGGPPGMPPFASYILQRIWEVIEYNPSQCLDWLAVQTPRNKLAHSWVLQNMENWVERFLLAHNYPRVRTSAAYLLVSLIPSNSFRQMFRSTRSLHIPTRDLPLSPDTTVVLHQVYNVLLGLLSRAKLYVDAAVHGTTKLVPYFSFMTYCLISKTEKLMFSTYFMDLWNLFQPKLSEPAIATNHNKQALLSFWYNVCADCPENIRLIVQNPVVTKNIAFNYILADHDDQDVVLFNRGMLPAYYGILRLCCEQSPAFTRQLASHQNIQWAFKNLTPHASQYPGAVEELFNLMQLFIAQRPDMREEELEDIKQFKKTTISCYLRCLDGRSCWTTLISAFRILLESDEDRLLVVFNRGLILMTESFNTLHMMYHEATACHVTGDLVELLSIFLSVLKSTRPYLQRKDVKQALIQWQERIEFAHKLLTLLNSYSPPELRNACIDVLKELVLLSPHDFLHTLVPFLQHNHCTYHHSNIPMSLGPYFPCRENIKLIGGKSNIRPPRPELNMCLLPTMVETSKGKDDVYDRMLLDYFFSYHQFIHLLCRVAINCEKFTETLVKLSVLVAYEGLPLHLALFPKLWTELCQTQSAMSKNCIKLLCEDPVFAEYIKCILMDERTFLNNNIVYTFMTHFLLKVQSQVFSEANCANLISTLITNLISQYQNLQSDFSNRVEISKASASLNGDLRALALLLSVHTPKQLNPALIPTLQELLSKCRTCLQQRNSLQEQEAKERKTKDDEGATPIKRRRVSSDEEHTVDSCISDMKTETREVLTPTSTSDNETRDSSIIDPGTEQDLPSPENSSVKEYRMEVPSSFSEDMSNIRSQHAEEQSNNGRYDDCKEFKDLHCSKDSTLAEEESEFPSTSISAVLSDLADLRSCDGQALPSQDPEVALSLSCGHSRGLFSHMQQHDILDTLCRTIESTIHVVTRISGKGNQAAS
Summary of the method: (§1)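 Labelled DUBs from HEK293T lysate were NeutrAvidin-enriched, digested with LysC and trypsin, and run by diaPASEF LC-MS/MS. Before that, each 495 µg sample in Tris/CHAPS/IGEPAL buffer with protease inhibitors was treated in triplicate with fragment at 200 µM or vehicle for 3 h, then with Biotin-Ahx-Ub-VS at 0.5 µM final for 1 h. Values are average log2 ratios of fragment over vehicle by unpaired t-test, based on global-median-normalised Spectronaut label-free quantities from proteins with ≥2 unique peptides.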

USP36 = target: T1, USP36 (UniProt Q9P275)
T1 sequence (whole entry): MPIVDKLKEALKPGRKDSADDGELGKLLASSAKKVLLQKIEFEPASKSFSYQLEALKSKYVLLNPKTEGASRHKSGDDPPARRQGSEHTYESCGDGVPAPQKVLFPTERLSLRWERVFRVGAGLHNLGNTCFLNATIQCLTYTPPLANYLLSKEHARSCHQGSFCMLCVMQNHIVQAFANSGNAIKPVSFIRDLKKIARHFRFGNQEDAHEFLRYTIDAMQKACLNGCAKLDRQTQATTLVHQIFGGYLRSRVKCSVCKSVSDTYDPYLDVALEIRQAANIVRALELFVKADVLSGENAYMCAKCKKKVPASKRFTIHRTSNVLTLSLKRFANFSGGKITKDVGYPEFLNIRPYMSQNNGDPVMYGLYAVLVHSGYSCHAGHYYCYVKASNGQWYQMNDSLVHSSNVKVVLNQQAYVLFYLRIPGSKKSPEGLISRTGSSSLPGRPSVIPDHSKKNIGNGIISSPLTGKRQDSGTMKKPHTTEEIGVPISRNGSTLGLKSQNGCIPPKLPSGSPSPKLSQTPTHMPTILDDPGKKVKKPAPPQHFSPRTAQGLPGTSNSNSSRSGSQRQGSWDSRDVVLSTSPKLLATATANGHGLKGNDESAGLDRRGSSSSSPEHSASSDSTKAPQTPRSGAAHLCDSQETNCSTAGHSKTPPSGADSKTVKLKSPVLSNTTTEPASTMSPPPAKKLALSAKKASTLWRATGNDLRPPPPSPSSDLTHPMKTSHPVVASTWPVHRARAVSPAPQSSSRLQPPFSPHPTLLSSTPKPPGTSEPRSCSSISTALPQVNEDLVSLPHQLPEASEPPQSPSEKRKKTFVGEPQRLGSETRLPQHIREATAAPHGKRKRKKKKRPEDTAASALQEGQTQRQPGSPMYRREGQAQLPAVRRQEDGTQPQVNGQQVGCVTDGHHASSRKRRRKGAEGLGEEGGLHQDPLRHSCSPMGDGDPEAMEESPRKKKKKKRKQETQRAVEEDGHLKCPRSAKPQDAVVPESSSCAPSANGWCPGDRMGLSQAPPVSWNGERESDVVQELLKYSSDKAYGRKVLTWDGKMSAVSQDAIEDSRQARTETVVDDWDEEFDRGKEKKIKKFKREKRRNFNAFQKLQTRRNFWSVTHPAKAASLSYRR
Summary of the method: as §1

USP38 = target: T2, USP38 (UniProt Q8NB14)
T2 sequence (whole entry): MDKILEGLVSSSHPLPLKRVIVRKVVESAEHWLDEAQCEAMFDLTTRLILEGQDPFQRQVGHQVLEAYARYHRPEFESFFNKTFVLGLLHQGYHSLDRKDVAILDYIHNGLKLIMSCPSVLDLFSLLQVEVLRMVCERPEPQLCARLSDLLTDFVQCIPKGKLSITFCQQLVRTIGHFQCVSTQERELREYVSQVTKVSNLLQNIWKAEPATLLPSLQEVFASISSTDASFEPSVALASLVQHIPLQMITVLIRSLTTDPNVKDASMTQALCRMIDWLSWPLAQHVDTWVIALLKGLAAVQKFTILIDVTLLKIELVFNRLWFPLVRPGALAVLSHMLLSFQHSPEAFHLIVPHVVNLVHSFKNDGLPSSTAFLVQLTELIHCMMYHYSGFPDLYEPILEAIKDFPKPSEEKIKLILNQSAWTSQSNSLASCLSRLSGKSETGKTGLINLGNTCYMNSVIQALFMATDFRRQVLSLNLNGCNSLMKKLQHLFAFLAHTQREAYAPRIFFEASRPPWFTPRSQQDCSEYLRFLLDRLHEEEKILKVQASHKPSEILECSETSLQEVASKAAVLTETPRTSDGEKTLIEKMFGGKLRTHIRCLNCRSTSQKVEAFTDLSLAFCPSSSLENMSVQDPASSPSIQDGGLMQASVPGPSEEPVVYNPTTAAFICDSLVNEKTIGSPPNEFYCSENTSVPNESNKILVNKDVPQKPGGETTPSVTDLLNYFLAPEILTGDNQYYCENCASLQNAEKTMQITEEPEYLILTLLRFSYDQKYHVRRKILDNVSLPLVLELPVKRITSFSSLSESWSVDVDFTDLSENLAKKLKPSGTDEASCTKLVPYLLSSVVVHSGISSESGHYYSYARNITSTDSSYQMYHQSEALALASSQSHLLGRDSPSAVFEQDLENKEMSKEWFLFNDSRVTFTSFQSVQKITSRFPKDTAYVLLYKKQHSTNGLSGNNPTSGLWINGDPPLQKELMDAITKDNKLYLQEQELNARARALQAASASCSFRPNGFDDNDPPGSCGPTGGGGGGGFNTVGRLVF
Summary of the method: as §1

USP39 = target: T3, USP39 (UniProt Q53GS9)
T3 sequence (whole entry): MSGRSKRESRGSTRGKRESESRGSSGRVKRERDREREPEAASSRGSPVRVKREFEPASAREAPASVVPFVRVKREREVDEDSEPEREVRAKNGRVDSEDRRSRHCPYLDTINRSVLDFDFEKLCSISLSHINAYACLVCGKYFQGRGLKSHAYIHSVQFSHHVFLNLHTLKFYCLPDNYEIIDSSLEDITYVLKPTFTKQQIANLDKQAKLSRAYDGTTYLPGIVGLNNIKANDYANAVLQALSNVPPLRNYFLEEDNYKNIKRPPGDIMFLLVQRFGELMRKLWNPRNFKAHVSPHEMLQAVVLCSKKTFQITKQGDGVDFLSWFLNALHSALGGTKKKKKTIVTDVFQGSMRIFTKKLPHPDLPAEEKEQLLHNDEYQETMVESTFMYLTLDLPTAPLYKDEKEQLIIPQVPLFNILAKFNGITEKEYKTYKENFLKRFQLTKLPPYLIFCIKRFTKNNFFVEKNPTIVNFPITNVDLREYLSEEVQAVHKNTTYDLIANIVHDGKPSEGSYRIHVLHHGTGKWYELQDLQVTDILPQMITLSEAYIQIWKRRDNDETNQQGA
Summary of the method: as §1

USP4 = target: T4, USP4 (UniProt Q13107)
T4 sequence (whole entry): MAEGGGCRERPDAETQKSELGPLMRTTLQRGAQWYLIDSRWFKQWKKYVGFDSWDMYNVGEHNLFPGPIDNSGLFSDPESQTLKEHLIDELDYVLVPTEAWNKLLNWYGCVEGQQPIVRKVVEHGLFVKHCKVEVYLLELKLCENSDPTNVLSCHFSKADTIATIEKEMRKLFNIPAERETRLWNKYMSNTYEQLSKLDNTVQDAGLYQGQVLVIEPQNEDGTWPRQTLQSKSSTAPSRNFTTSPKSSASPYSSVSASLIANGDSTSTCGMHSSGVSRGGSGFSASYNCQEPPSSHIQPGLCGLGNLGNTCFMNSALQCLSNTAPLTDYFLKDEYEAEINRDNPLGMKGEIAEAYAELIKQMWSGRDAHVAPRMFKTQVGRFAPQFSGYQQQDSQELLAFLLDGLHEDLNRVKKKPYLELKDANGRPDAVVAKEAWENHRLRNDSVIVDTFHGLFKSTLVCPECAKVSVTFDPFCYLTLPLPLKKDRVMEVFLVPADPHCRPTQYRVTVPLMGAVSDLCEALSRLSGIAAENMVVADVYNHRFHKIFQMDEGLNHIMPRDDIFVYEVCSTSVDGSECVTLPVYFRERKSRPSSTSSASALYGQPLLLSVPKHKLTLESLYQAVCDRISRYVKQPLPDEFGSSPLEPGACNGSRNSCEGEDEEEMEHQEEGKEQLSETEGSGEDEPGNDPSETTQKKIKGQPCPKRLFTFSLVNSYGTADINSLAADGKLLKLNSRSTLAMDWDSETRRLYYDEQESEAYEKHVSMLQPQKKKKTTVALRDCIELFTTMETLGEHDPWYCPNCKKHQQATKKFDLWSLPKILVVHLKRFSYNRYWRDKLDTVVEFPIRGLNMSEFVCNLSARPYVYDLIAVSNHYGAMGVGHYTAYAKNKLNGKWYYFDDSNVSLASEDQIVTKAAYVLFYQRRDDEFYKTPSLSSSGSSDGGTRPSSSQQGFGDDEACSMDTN
Summary of the method: as §1

Measured: log2 ratio of Biotin-Ahx-Ub-VS probe labelling

Cc1ccc(N(C(=O)CCl)C2C=CS(=O)(=O)C2)cc1 (stereo not given)
inactive: USP34 -0.0862 | USP36 -0.145 | USP38 0.105 | USP39 0.107 | USP4 0.0944
